AMA1-RON2 inh: inhibitors of Plasmodium falciparum AMA1-RON2 interaction. AlphaScreen AMA1-biotinylated RON2 peptide binding. Potency, µM (top dose mostly 58.2 µM), without a hit: at the top dose activity change, negative = inhibition, most hits filed as inhibitors. actives 0.2% (n = 360,000). AID 720542;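 further: 0% = vehicle wells and -100% = peptide control; nearly all actives have a fitted effect of over 45% in size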
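AMA1 (3D7) with his tag at 25 nM final met compounds first, then biotinylated RON2 peptide at 25 nM; detection used donor plus acceptor beads, 10 µg/mL apiece, read by AlphaScreen after 30 min at room temperature.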
Giardia FBPA inh: blocks Giardia fructose-bisphosphate aldolase activity; purified Giardia FBPA; A8B2U2; Potency, µM (doses to about 59.6 µM), inactives show at the top dose activity, negative = inhibition, hits mostly inhibitors; AID 2451; actives 0.71% (n = 290,000); further: nearly all actives have a fitted effect of over 55% in size
Target sequence (A8B2U2 whole entry, looked up): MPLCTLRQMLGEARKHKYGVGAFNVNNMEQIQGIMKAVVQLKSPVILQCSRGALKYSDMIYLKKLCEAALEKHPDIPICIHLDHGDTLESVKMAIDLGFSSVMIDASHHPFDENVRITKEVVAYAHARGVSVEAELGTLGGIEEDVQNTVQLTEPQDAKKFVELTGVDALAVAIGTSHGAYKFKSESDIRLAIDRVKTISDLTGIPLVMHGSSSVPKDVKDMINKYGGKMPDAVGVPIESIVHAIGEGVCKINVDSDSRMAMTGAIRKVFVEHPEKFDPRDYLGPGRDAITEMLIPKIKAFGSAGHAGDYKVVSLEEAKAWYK
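Giardia FBPA (40 nM reagent) was preincubated 10 min at RT with compound (up to 57.5 uM final), then substrate plus GAPDH/TPI/NAD/arsenate coupling system with diaphorase/resazurin was added; resorufin fluorescence (525/598 nm) was read after 20 min.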
AmpC inh no detg: blocks E. coli AmpC beta-lactamase in detergent-free assay; Potency, µM (series often up to 57.1 µM), for the others: top-dose activity change, negative = inhibition, usual class: inhibitors; AmpC nitrocefin hydrolysis, absorbance 480 nm, 0.0001% Triton; actives 0.52% (n = 330,000);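 further: plate controls were no compound for no effect and no enzyme for full effect; nearly all actives have a fitted effect of over 20% in size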
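AmpC (5.3 nM in the dispensed reagent) in 20 mM phosphate pH 7.0 with 0.01% (detergent screen) or 0.0001% Triton X-100 was preincubated with compounds for 15 min at room temperature. Nitrocefin was then added from an 800 uM solution, and hydrolysis was followed at 480 nm.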
AmpC inh detg: AmpC beta-lactamase inhibition with detergent present | actives 0.041% (n = 370,000) | AmpC hydrolysis of nitrocefin, absorbance 480 nm, 0.01% Triton | P00811 | AID 485294 | Potency, µM (doses to about 114 µM), for inactives: at the highest dose activity change, negative = inhibition, usual class: inhibitors;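 further: 0% = no-compound wells and -100% = no-enzyme wells; nearly all actives have a fitted effect of over 25% in size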
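AmpC (5.3 nM in the dispensed reagent) in 20 mM phosphate pH 7.0 with 0.01% (detergent screen) or 0.0001% Triton X-100 was preincubated with compounds for 15 min at room temperature. Nitrocefin was then added from an 800 uM solution, and hydrolysis was followed at 480 nm.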
* = called active by the depositor; u = inconclusive; x = no result shown; ! = not active in a repeat; [ ] = another dose, or the depositor's remark. Hits are enriched below; roughly 1.1% of the tested compounds scored in any of these assays. The call rests on the fitted dose curve; in most records, active means well fitted curve in the direction sought with a large enough effect; inconclusive means small, poorly fitted or top-dose-only effect, or another doubt; inactive means no such curve, though single readings can be large; an effect the other way counts as inactive or inconclusive. Unless noted, on the % scale 0 is the no-effect control and ±100 the full control effect; potency means the concentration at half of the fitted maximal effect.

SMILES | AMA1-RON2 inh | Giardia FBPA inh | AmpC inh no detg | AmpC inh detg
COc1ccc2oc(C(=O)N(Cc3ccco3)Cc3cccs3)c(C)c2c1 | -27.6% | x | 31.6µM* | -19.0%
CCOc1ccc(-n2ccc(=O)c(C(=O)Nc3ccc(S(=O)(=O)Nc4nccs4)cc3)n2)cc1 | -1.4% | u | -28.2% | -4.5%
CC(C)(C)OC(=O)N1CCCC1C(=O)NC1COC2CC(n3cc(F)c(=O)[nH]c3=O)OC12 (centres undefined) | x | 4.3% | x | x
O=S(=O)(Nc1ccc(Br)cn1)c1ccc2ccccc2c1 | 0.6% | 0.7% | 7.08µM* | -9.1%
COc1ccc(N2CSC3=C(C#N)C(c4cc(OC)c(OC)cc4OC)CC(=O)N3C2)c(OC)c1 (centres undefined) | 1.1% | 1.99µM* | 4.3% | -12.6%
O=c1[nH]c2ccc(Br)cc2c(-c2ccccc2)c1N1CCOCC1 | -3.6% | 0.1% | 1µM* | u
Cc1ccc(C)c2[nH]c(=O)c(CCNC(=O)c3ccc(S(=O)(=O)N(C)C)cc3)cc12 | -5.6% | 5.8% | 2.82µM* | -14.9%
Cc1ccc(S(=O)(=O)c2nnn3c2nc(N2CCOCC2)c2sccc23)cc1C | x | x | x | 4.2%
O=[N+]([O-])c1ccccc1C=NN1CCCCCC1 | 17.8µM* | x | x | x
O=[N+]([O-])c1ccccc1NC(=S)N/N=C/c1ccc(O)c(O)c1 | 77.3% | u | 4.47µM* | -1.7%
CCCN(CCC)c1nc(Cl)nc(NCc2ccco2)n1 | 2.2% | 3.0% | 0.159µM* | -2.8%
Cc1ccc(O)c(CNc2cnc3ccccc3c2)c1 | -5.0% | 10.8% | -46.6% | -7.3%
N#CCCn1c(=O)c(-c2cc(F)cc(F)c2)nc2cnc(OCc3ccccc3)nc21 | x | -1.8% | x | x
COc1ccc(CN2C(=O)NC(=O)/C(=C/c3ccoc3)C2=O)cc1 | -16.2% | 0.6% | 10µM* | -5.4%
CCc1ccc(C2CC(=O)N3CN(c4ccccc4)CSC3=C2C#N)cc1 (centres undefined) | 40.6% | u | u | u
O=C(O)c1cc(O)c2c(c1)[C@H]([C@H]1c3cc(C(=O)O)cc(O)c3C(=O)c3c(O[C@@H]4O[C@H](CO)[C@@H](O)[C@H](O)[C@H]4O)cccc31)c1cccc(OC3O[C@H](CO)[C@@H](O)[C@H](O)[C@H]3O)c1C2=O (some centres undefined) | 0.891µM* | x | 1µM* | 3.6%
C=CCn1c(O)c(CN2CCOCC2)c(C)c(C#N)c1=O | 14.6% | 14.1µM* | -19.5% | u
Cc1ccc(CN2CCN(/N=C\C=C\c3ccccc3)CC2)cc1 | 12.6µM* | 2.8% | 28.8% | -0.1%
O=c1oc2ccccc2cc1-c1cn2cc(Cc3ccc(Br)cc3)sc2n1 | x | x | x | -7.4%
Cc1nnc(SCC2=C(C(=O)O)N3C(=O)C(NC(=O)COc4ccccc4)C3SC2)s1 (centres undefined) | 16.4% | x | -14.6% | 1.6%
Cc1cccc(Nc2ncnc3nc[nH]c23)c1 | -3.8% | -6.6% | -18.7% | -8.2%
CC(=O)N(C1=C(Cl)C(=O)c2ccccc2C1=O)C1CCCCC1 | -20.0% | 1.58µM* | -8.0% | -5.2%
CCCCCCn1c(=O)n2n(c1=O)[C@@H]1CN(S(=O)(=O)c3ccc(C)cc3)C[C@]1(O)[C@@H](OC(=O)NCc1ccc(OC)c(OC)c1)C2 | -6.3% | x | x | x
CC1CN(Cc2c(O)ccc3c2oc(=O)c2ccccc23)CC(C)O1 (centres undefined) | u | 15.8µM* | 11.1% | 0.4%
CCOC(=O)c1oc2ccccc2c1NC(=O)CCl | 3.5% | 2.9% | -10.3% | -0.5%
SMILES | AMA1-RON2 inh | Giardia FBPA inh | AmpC inh no detg | AmpC inh detg
COc1ccc(CCNC(=O)NCCc2c[nH]c3ccccc23)cc1OC | 1.3% | 2.8% | -5.0% | 7.1%
CC(=O)C1CCC2C3CC=C4CC(SC(=N)N)CCC4(C)C3CCC12C (centres undefined) | -4.3% | x | x | x
CCC(=O)N1CCC1(C)C(=O)Nc1ccc2c(c1)CCN2C(C)=O (centres undefined) | 11.2% | x | x | x
O=[N+]([O-])c1ccc(C(O)CN=Cc2ccc(O)cc2O)cc1 (centres undefined) | 73.3% | -7.6% | 12.6µM* | -3.6%
CCN(Cc1ccccc1)C(=O)Cn1cc2c(n1)CCCC2 | -3.1% | -3.7% | 4.47µM* | -14.5%
O=C1Nc2ccc(F)cc2C12Nc1ccccc1-c1nnc(SCc3ccccc3)nc1O2 (centres undefined) | -9.4% | -26.7% | 17.8µM* | -9.9%
C=CCn1c(SCC(=O)NC2CCCC2)nc2scc(-c3ccco3)c2c1=O | u | 6.3% | 35.5µM* | u
O=S(=O)(NCCn1ccc2ccccc21)c1ccccc1 | -1.6% | -7.1% | 25.1µM* | -13.9%
O=[N+]([O-])c1ccc(/C=N/NC2=NS(=O)(=O)c3ccccc32)cc1 | 25.5% | -7.9% | -14.4% | 5.8%
COc1cc2c(CCNC(C)=O)c[nH]c2cc1O | 4.47µM* | u | x | x
CN(C)c1ccc(N=Nc2ccccc2C(=O)OCC(=O)N(C)c2ccccc2)cc1 | 14.1µM* | 2.4% | 8.1% | -11.5%
Cc1nc(NC(=O)C(C)(C)C)sc1C(=O)Cn1cc(CCCC#N)nn1 | 7.6% | x | x | x
COc1nc(Oc2ccc(=O)n(-c3ccccc3)n2)nc(N(C)C)n1 | x | x | x | -7.4%

Screening results (PubChem BioAssay)
